Here are results for 7 compounds from PubChem BioAssay (EPA / NIEHS).

Each structure is given as a SMILES string. Calls of active or inactive are those of the source. The calls were made as follows: active = hit-call score of the fitted dose curve at least 0.9, where 1 is the maximum; inactive = score below 0.9.

Read-out in test [1]: Vascular endothelial growth factor receptor 2 (Homo sapiens) (UniProt P35968)
Put plainly: BSK_4H_VEGFRII: BioMAP Diversity Plus: 4H Assay for Vascular endothelial growth factor receptor 2 (VEGFR2) Biomarker Activity (AID 2283031).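 As to AC50: cell-surface VEGFR2 protein level quantified by ELISA.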 The conditions noted are these: primary human endothelial cells (HUVEC); actives raise or lower the signal. The method, boiled down:
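ELISA read-out of VEGFRII in primary human umbilical vein endothelium, taken 24 h after chemical treatment. Responses are expressed relative to DMSO, with bidirectional fitting.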

Read-out in test [2]: Human Leukocyte Antigen - DR isotype (HLADR), HLA-DRA (gene 3122)
Description: BSK_BE3C_HLADR: BioMAP Diversity Plus: BE3C Assay for Human Leukocyte Antigen - DR isotype (HLADR) Biomarker Activity (AID 2283032). The conditions noted are these: primary human bronchial epithelial cells; actives raise or lower the signal. The essentials:
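Human primary bronchial epithelial cells (BE3C system) exposed to compound for 24 hours; cell-surface HLA-DR measured by ELISA, fitted bidirectionally relative to DMSO. Total protein by SRB in parallel cultures tracked cytotoxicity.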

Read-out in test [3]: Vascular cell adhesion molecule 1 (VCAM1), VCAM1 (gene 7412)
Description: BSK_4H_VCAM1: BioMAP Diversity Plus: 4H Assay for Vascular cell adhesion molecule 1 (VCAM1) Biomarker Activity (AID 2283033). The conditions noted are these: primary human endothelial cells (HUVEC); actives raise or lower the signal. The method, boiled down: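 Primary human umbilical vein endothelial cells, 4H stimulation system, treated for 24 h; cell-surface VCAM-1 quantified by ELISA. Bidirectional fitting against DMSO; cytotoxicity tracked by SRB total-protein staining in parallel cultures.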

Read-out in test [4]: Interferon-gamma inducible Protein 10 (IP10), CXCL10 (gene 3627)
Description: BSK_BE3C_IP10: BioMAP Diversity Plus: BE3C Assay for Interferon-gamma inducible Protein 10 (IP10) Biomarker Activity (AID 2283034). The conditions noted are these: primary human bronchial epithelial cells; actives raise or lower the signal. The essentials: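 Primary human bronchial epithelial cells, with IP-10 measured by ELISA 24 hours after chemical dosing. Bidirectional fit against DMSO; cytotoxicity checked by SRB total protein staining in parallel cultures.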

Read-out in test [5]: Monokine induced gamma interferon (MIG), CXCL9 (gene 4283)
Description: BSK_BE3C_MIG: BioMAP Diversity Plus: BE3C Assay for Monokine induced gamma interferon (MIG) Biomarker Activity (AID 2283035). The conditions noted are these: primary human bronchial epithelial cells; actives raise or lower the signal. The essentials:
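ELISA read-out of MIG in human lung bronchial epithelial primary cultures, 24 h post-dosing. Bidirectional curve fit vs DMSO baseline.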

Read-out in test [6]: Plasminogen activator inhibitor-1 (PAI1), SERPINE1 (gene 5054)
Put plainly: BSK_BE3C_PAI1: BioMAP Diversity Plus: BE3C Assay for Plasminogen activator inhibitor-1 (PAI1) Biomarker Activity (AID 2283037). The conditions noted are these: primary human bronchial epithelial cells; actives raise or lower the signal. The method, boiled down: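 Primary human bronchial epithelial cells (BE3C system) exposed 24 h; PAI-1 quantified by ELISA. Parallel sulforhodamine B staining of total protein flags cytotoxicity. Bidirectional fit versus DMSO.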

Read-out in test [7]: urokinase plasminogen activator (uPA), PLAU (gene 5328)
Put plainly: BSK_BE3C_uPA: BioMAP Diversity Plus: BE3C Assay for urokinase plasminogen activator (uPA) Biomarker Activity (AID 2283038).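 Also: uPA protein level quantified by ELISA in cell cultures; uPA read one day after compound addition.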 The conditions noted are these: primary human bronchial epithelial cells; actives raise or lower the signal. The essentials:
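Bronchial epithelial cells (human, primary); chemical 24 h; uPA by ELISA; bidirectional fit vs DMSO. SRB (0.1%, after 10% TCA fixation, 560 nm) in parallel cultures for cytotoxicity.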

Read-out in test [8]: Urokinase-type plasminogen activator receptor (uPAR), PLAUR (gene 5329)
Put plainly: BSK_BE3C_uPAR: BioMAP Diversity Plus: BE3C Assay for Urokinase-type plasminogen activator receptor (uPAR) Biomarker Activity (AID 2283039).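 Also: uPAR protein level measured by ELISA on the cells; cells exposed to compound for one day before measurement.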 The conditions noted are these: primary human bronchial epithelial cells; actives raise or lower the signal. The essentials:
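Primary human bronchial epithelial cells dosed for 24 h; uPAR quantified by ELISA with bidirectional fitting against DMSO. Overt cytotoxicity assessed in parallel cultures by SRB total-protein staining (0.1% SRB, 560 nm).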

Read-out in test [9]: Interleukin-6 (IL6), IL6 (gene 3569)
Put plainly: BSK_CASM3C_IL6: BioMAP Diversity Plus: CASM3C Assay for Interleukin-6 (IL6) Biomarker Activity for (AID 2283040). The conditions noted are these: primary human coronary artery smooth muscle cells; actives raise or lower the signal.

Read-out in test [10]: Tissue plasminogen activator (tPA), PLAT (gene 5327)
Put plainly: BSK_BE3C_tPA: BioMAP Diversity Plus: BE3C Assay for Tissue plasminogen activator (tPA) Biomarker Activity (AID 2283041).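 As to outcome: tPA level quantified by ELISA one day after compound addition.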 The conditions noted are these: primary human bronchial epithelial cells; actives raise or lower the signal. The essentials: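 Primary human bronchial epithelial cells in the BE3C system, exposed to compound for 24 h. tPA was quantified by ELISA; DMSO served as baseline, with gain or loss of signal fitted. Cytotoxicity checked in parallel cultures by SRB total-protein staining.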

Read-out in test [11]: Interleukin-8 (IL8), CXCL8 (gene 3576)
Put plainly: BSK_CASM3C_IL8: BioMAP Diversity Plus: CASM3C Assay for Interleukin-8 (IL8) Biomarker Activity (AID 2283042).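 Also: IL-8 protein level quantified by ELISA.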 The conditions noted are these: primary human coronary artery smooth muscle cells; actives raise or lower the signal.

Read-out in test [12]: Human Leukocyte Antigen - DR isotype (HLADR), HLA-DRA (gene 3122)
Description: BSK_CASM3C_HLADR: BioMAP Diversity Plus: CASM3C Assay for Human Leukocyte Antigen - DR isotype (HLADR) Biomarker Activity (AID 2283043).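 Also: cell-surface HLA-DR protein level quantified by ELISA.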 The conditions noted are these: primary human coronary artery smooth muscle cells; actives raise or lower the signal.

Read-out in test [13]: Macrophage colony-stimulating factor (MCSF), CSF1 (gene 1435)
Put plainly: BSK_CASM3C_MCSF: BioMAP Diversity Plus: CASM3C Assay for Macrophage colony-stimulating factor (MCSF) Biomarker Activity (AID 2283044).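 Also: M-CSF protein amount quantified by ELISA after 24 h exposure.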 The conditions noted are these: primary human coronary artery smooth muscle cells; actives raise or lower the signal.

Read-out in test [14]: Low-density lipoprotein receptor (LDLR), LDLR (gene 3949)
Description: BSK_CASM3C_LDLR: BioMAP Diversity Plus: CASM3C Assay for Low-density lipoprotein receptor (LDLR) Biomarker Activity (AID 2283045).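 Also: LDLR protein level on the cell surface quantified by ELISA.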 The conditions noted are these: primary human coronary artery smooth muscle cells; actives raise or lower the signal.

Read-out in test [15]: Monocyte Chemoattractant Protein-1 (MCP1), CCL2 (gene 6347)
Description: BSK_CASM3C_MCP1: BioMAP Diversity Plus: CASM3C Assay for Monocyte Chemoattractant Protein-1 (MCP1) Biomarker Activity (AID 2283046).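 Also: MCP-1 level quantified by ELISA 24 h after dosing.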 The conditions noted are these: primary human coronary artery smooth muscle cells; actives raise or lower the signal.

A short description of test [16]: BSK_CASM3C_Proliferation: Cell Proliferation Assessment in the BioMAP Diversity Plus: CASM3C Assay (AID 2283047).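 Also: sulforhodamine B total protein stain as relative cell number at 560 nm; sub-confluent cells exposed 48 h before staining; fitted both ways against DMSO so gain or loss of cell number.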 The conditions noted are these: primary human coronary artery smooth muscle cells.
Read-out in test [17]: Monokine induced gamma interferon (MIG), CXCL9 (gene 4283)
Put plainly: BSK_CASM3C_MIG: BioMAP Diversity Plus: CASM3C Assay for Monokine induced gamma interferon (MIG) Biomarker Activity (AID 2283048).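 Also: MIG protein level measured by ELISA.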 The conditions noted are these: primary human coronary artery smooth muscle cells; actives raise or lower the signal.

Read-out in test [18]: serum amyloid A (SAA), SAA1 (gene 6288)
Put plainly: BSK_CASM3C_SAA: BioMAP Diversity Plus: CASM3C Assay for serum amyloid A (SAA) Biomarker Activity (AID 2283049).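 Also: SAA protein level quantified by ELISA.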 The conditions noted are these: primary human coronary artery smooth muscle cells; actives raise or lower the signal.

Test [19] in a line: BSK_CASM3C_SRB: Viability Assessment in the BioMAP Diversity Plus: CASM3C Assay (AID 2283050). The conditions noted are these: primary human coronary artery smooth muscle cells.
Read-out in test [20]: Transforming growth factor beta 1 (TGFb1), TGFB1 (gene 7040)
Description: BSK_BE3C_TGFb1: BioMAP Diversity Plus: BE3C Assay for Transforming growth factor beta 1 (TGFb1) Biomarker Activity (AID 2283036). The conditions noted are these: primary human bronchial epithelial cells; actives raise or lower the signal. The essentials: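 Primary human bronchial epithelial cells dosed with chemical; TGF-b1 measured by ELISA 24 h after dosing. Bidirectional curve fitting against DMSO negative control; SRB total-protein staining in parallel cultures gauged cytotoxicity.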

Turning to `CCNc1cccc(C)c1`, the outcome in test [1], in [2], in [3], in [4], in test [5] and in [6] was inactive. The outcome in test [7], in [8], in test [9], in test [10], in test [11] and in test [12] was inactive. The result in test [13], in test [14], in test [15], in [16], in [17] and in [18] was inactive. Also, the outcome in test [19] was inactive.
The AC50 is the concentration at which the activity in the assay is half-maximal. With `C1CCC(SSC2CCCCC2)CC1`, the outcome in [1], in test [2], in [4], in test [5], in [6] and in [7] was inactive. The outcome in test [8], in test [9], in [10], in test [11], in [13] and in test [14] was inactive. Besides, the outcome in test [17], in [18] and in [19] was inactive. For the same compound, the AC50 is 20 µM (active) in [3], 30.5 µM (active) in test [12], 31.5 µM (active) in [15] and 34.1 µM (active) in [16].
Take `Nc1ccc2c(c1)C(=O)c1ccccc1C2=O`: the result in [1], in test [2], in test [3], in test [4], in test [5] and in test [20] was inactive. Besides, the result in test [6], in test [7], in [8], in [9], in [10] and in test [11] was inactive. Further, the outcome in test [12], in test [13], in [14], in [17], in test [18] and in test [19] was inactive. Further, the AC50 in test [16] is 14.3 µM (active).
With `CCCCCCCCCCO`, the result in test [1], in [2], in test [3], in [4], in test [5] and in [20] was inactive. Besides, the result in test [6], in test [7], in test [8], in [9], in test [10] and in [11] was inactive. Besides, the result in test [12], in [13], in test [14], in test [15], in [16] and in test [17] was inactive. Also, the result in [18] and in test [19] was inactive.
Regarding `CCCCCCCCCCCCCO`, the AC50 was 30.6 µM (active) in [1]; 36.1 µM (active) in [3]; 29.7 µM (active) in test [4]; 26.9 µM (active) in [10]; 34.5 µM (active) in [13]; 33.3 µM (active) in [15]. The figures for the concentration at half-maximal activity (AC50) in [16] and in test [19] were 34.2 µM (active) and 34.4 µM (active), respectively. In addition, the result in [2], in test [5], in test [6], in test [7], in test [8] and in test [9] was inactive. The outcome in test [11], in test [12], in [14], in test [17] and in [18] was inactive.
Regarding `CCCCCCC(=O)OCC`, the outcome in test [1], in [2], in test [3], in test [4], in test [5] and in test [6] was inactive. The result in [7], in test [8], in test [9], in [10], in test [11] and in test [12] was inactive. In addition, the result in test [13], in test [14], in test [15], in [16], in [17] and in [18] was inactive. For the same compound, in [19], the result was inactive.
As to `CC1=C(/C=C/C(C)=C/C=C/C(C)=C/CO)C(C)(C)CCC1`, the result in test [1], in test [4], in [5], in [20], in test [6] and in test [7] was inactive. Moreover, the outcome in test [8], in test [9], in [10], in test [11], in [12] and in test [13] was inactive. For the same compound, the outcome in test [14], in test [15], in [17], in test [18] and in test [19] was inactive. In addition, the AC50 was 18 µM (active) in test [2], 31.1 µM (active) in [3] and 20.9 µM (active) in test [16].
